DT40 TDP1 CPT: DT40-hTDP1 cell growth loss with CPT; chicken DT40 Tdp1-/-;hTDP1 cells + 20 nM CPT, ATP luminescence, 48 h; Potency, µM (series often up to 46.2 µM), inactives show at the top dose activity change, negative = growth inhibition, usual class: inhibitors; hit rate 12% among 420,000; also: potency is read from the fitted curve at half-maximal effect; % is scaled to controls: 0 for no effect and ±100 for the full control effect; nearly all actives have a fitted effect of over 55% in size
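Cell growth measured by CellTiter-Glo luminescence after a minimum 48 h, 37 C compound exposure with 20 nM CPT in Tdp1-knockout DT40 cells stably expressing hTDP1, seeded 400/well; qHTS titration format.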
HepG2 viability: counter-screen for TGF-b inhibitors: cytotoxicity in HepG2 cells; HepG2 CAGA-GFP viability, ATP luminescence, 18 h; Potency, µM (titrated, usually from 46.1 µM), without a hit: at the highest dose activity change, negative = cytotoxicity, most hits filed as cytotoxic; hit rate 0.76% among 410,000; also: potency is read from the fitted curve at half-maximal effect
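HepG2 CAGA-GFP cells (1000/well, DMEM with 1% FBS) received compound, then TGF-beta at 500 pg/mL final, and were incubated 18 hours at 37 degrees C. Viability was read by CellTiter-Glo luminescence. Media-only wells were set as complete cell-killing and DMSO as no toxicity.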
DT40 TDP1 no CPT: qHTS for Inhibitors of human tyrosyl-DNA phosphodiesterase 1 (TDP1): qHTS in cells in absence of CPT; DT40 Tdp1-/- hTDP1 cells, no CPT, ATP luminescence, 48 h; Potency, µM (doses to about 46.2 µM), for inactives: at the highest dose activity change, negative = growth inhibition, usual class: inhibitors; hit rate 15% among 420,000; AID 686978, 2013; also: potency is read from the fitted curve at half-maximal effect; % is scaled to controls: 0 for no effect and ±100 for the full control effect; nearly all actives have a fitted effect of over 55% in size
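Stably hTDP1-transfected Tdp1-null chicken DT40 cells were treated with library compounds minus camptothecin and grown for at least 48 hr at 37 °C, after which cellular ATP was quantified by luminescence.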
TGFb SMAD3 inh: TGF-b pathway inhibition. HepG2 CAGA-GFP TGF-b/SMAD3 reporter, GFP fluorescence, 18 h; TGF-beta stimulated, 500 pg/mL final. Potency, µM (top dose mostly 46.1 µM), for the others: top-dose activity, negative = inhibition, hits mostly inhibitors. hit rate 1.2% among 410,000. AID 588855; also: potency is read from the fitted curve at half-maximal effect; % is scaled to controls: 0 for no effect and ±100 for the full control effect; nearly all actives have a fitted effect of over 65% in size
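HEPG2 CAGA-GFP reporter cells (1000/well, DMEM with 1% FBS) received compounds, then recombinant TGF-beta at 500 pg/mL final for 18 hours at 37 degrees C. Per-cell GFP summed per well was normalised to unstimulated and stimulated DMSO controls before curve fitting.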
S-ASM inh: inhibitors of human secretory acid sphingomyelinase; hit rate 0.006% among 340,000; P17405; Potency, µM (highest dose often 57.5 µM), for the others: at the top dose activity change, negative = inhibition, hits mostly inhibitors; AID 504937; placental ASM, HMU-PC fluorogenic substrate, 60 min; also: potency is read from the fitted curve at half-maximal effect
Target sequence (P17405 47-631 limits assumed): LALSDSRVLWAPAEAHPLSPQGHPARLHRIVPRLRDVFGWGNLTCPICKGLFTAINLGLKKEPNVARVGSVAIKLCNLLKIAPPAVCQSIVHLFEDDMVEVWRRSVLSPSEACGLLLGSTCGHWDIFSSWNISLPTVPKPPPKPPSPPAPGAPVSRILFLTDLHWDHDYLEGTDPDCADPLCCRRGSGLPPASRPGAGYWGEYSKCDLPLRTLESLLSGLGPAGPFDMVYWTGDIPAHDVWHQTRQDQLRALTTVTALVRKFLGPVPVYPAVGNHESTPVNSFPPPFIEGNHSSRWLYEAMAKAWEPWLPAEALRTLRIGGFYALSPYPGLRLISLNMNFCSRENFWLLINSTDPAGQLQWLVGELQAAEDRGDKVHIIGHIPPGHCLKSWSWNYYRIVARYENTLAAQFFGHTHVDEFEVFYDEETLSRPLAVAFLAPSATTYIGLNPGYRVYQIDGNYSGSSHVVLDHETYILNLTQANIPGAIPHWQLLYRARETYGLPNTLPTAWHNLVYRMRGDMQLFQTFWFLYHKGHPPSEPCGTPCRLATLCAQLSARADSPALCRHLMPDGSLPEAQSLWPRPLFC
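Human placenta-derived ASM preincubated with compound 10 min at room temperature, then reacted with 9 uM (final) fluorogenic HMU-PC substrate for 60 min at 37 C. Stop solution raises pH to 10; fluorescence read at Ex 386/Em 447 nm.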
IL-1B inflam inh: inhibitors of inflammasome signaling (IL-1 beta secretion) | hit rate 4.7% among 360,000 | THP-1 LPS/ATP IL-1B secretion, AlphaLISA, 16 h; stronger effect = lower value | activity change, % at 57.5 µM; in the data active = activity change below about -50%; inconclusive = mostly about -30% to -49%; also: % is scaled to controls: 0 for no effect and ±100 for the full control effect
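Secreted IL-1B measured by AlphaLISA bead assay after 16 h compound exposure of THP-1 cells; compounds (final up to 57.5 uM) added 1 h before LPS (250 ng/mL) and ATP (1.25 mM) stimulation; lower signal means less secretion.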
* marks the source's active call; other numbers are inactive results; ? = inconclusive; . = no result given; [ ] = dose if it differs, or a comment. This is a sample that favours compounds with a hit; in the whole collection about 19% have one here. Unless noted, calls follow the shape of the dose curve; as a rule, active = well fitted curve in the direction sought with a large enough effect; inconclusive = small, poorly fitted or top-dose-only effect, or another doubt; inactive = no such curve, though single readings can be large; an effect the other way counts as inactive or inconclusive.

SMILES	DT40 TDP1 CPT	HepG2 viability	DT40 TDP1 no CPT	TGFb SMAD3 inh	S-ASM inh	IL-1B inflam inh
Cc1c(C(=O)N(Cc2ccc(Cl)cc2)CC2CCCO2)oc2ccc(F)cc12 (stereo unspecified)	?	-36%	15µM*	0%	.	.
CC(C)CC(=O)Nc1ccc(Cl)c(-c2nc3ccccc3[nH]2)c1	?	-12%	?	1%	.	.
CC(C)[C@H](NC(=O)N1CCn2c1nc1ccccc12)C(=O)N[C@@H](C(=O)O)c1ccccc1	-8%	-2%	-19%	16%	-1%	5
CC(C)(C)[C@@H]1C=C(C(=O)N2CCN(Cc3ccc4c(c3)OCO4)CC2)O[C@H](OCc2ccc(CO)cc2)C1	?	1%	16µM*	-1%	-3%	-17
O=C(NCc1ccc(N2CCCC2=O)cc1)Nc1cccc(Cl)c1	-26%	0%	?	-5%	-2%	-61*
C[C@@H](NC(=O)[C@@H]1Cc2ccccc2CN1)C(=O)NCC1CCCO1 (stereo partly specified)	-5%	-22%	7%	-13%	1%	11
c1ccc2c(c1)c1ccccc1n1c(-c3ccc4c(c3)OCO4)nnc21	?	1%	21µM*	-2%	-6%	-57*
Cc1cccc(NC(=O)c2ccc3nccnc3c2)n1	?	-5%	-25%	1%	4%	-20
O=S(=O)(N[C@H]1C[C@@H](NS(=O)(=O)OCC(Cl)(Cl)Cl)C2CCCCC21)OCC(Cl)(Cl)Cl (stereo partly specified)	?	-81%	23µM*	?	-23%	3
O=C(CC(C(=O)O)c1cccc(Cl)c1)c1ccccc1 (stereo unspecified)	-25%	7%	9%	2%	7%	0
Cc1ccccc1NC(=O)c1ccc(F)c(S(=O)(=O)N2CCCCC2)c1	-20%	-1%	4%	-17%	-1%	-2
CC1=CC(=O)C(C(C)C)=C/C1=N/OC(=O)c1cccc([N+](=O)[O-])c1	23µM*	-33%	12µM*	?	-6%	-101*
O=C1CC(N(CCc2ccccc2)C(=S)Nc2ccccc2)C(=O)N1c1ccc(Br)cc1 (stereo unspecified)	16µM*	2.2µM*	18µM*	?	.	-12
CCCCC[C@H](C)N1C[C@H](COCc2ccccc2)Oc2cc(N3CCC[C@H]3COC)ccc2S1(=O)=O	?	.	18µM*	.	.	0
C/C(=N\Nc1ccc(F)cc1F)c1ccc(Br)s1	-20%	-2%	-23%	-6%	-12%	19
CCOc1ccc(CN2CCCC(CO)(Cc3ccccc3F)C2)cc1 (stereo unspecified)	?	-29%	?	-16%	-1%	-56*
CCc1nc2oc3ccccc3c(=O)c2cc1C(=O)OC	0%	-3%	-27%	?	12%	29
CCc1sc(C(=O)N2CCN(c3ccc(F)cc3)CC2)cc1C	?	-15%	15µM*	-15%	23%	4
CCOc1cc(/C=N\NC(=O)c2ccc(NC(=O)C(C)(C)C)cc2)ccc1OC(=O)c1cccc(C)c1	12µM*	-2%	8.2µM*	19%	?	117
Cc1cc(C)c2c(=O)n(CC(=O)N3CCC(N4CCCCC4)CC3)sc2n1	15µM*	0%	15µM*	4%	6%	15
O=S(=O)(NCC1CCCO1)c1ccc(Cl)cc1 (stereo unspecified)	-1%	-28%	4%	17%	-1%	-8

High-throughput results as filed in PubChem.
